# Shown is part of a subset that was picked to be rich in hits.
# TTR transcr act = increases transthyretin transcription | activation, % at 16.7 µM | actives 1.3% (n = 92,000) | SH-SY5Y TTR promoter Gaussia luciferase, luminescence; 100% = recombinant luciferase protein wells;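 active means activation above the mean of all tested compounds plus 3 SD, cut at about 9.5% in these data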;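 further: cells exposed to compounds for one day before reading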
# HuH7 TTR inh = HuH7 TTR transcription inhibition, counter-screen; HuH7 TTR promoter-Gaussia luciferase reporter, luminescence; inhibition, % at 16.7 µM; shares compounds with TTR transcr act; actives 4% (n = 1,100); AID 1117279;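 active means average inhibition above the solvent-only control wells' mean plus 3 SD, cut at about 15% in these data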;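 further: inhibitors lower well luminescence so higher value means more inhibition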
# TTR act confirm = human TTR transcription activation, confirmation; shares compounds with TTR transcr act; SHSY5Y TTR promoter Gaussia luciferase, luminescence; 100% = purified Lucia enzyme wells, no cells; activation, % at 16.7 µM; 1,100 tested, under 10 active; AID 1117280;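 active means mean activation above a set limit taken from the earlier primary screen, cut at about 11% in these data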
# A number is an active result; - = inactive.
SMILES,TTR transcr act,others
COc1cccc(CC2(CO)CCCN(Cc3cn[nH]c3-c3ccccc3)C2)c1 (stereo not given),10,HuH7 TTR inh=-;TTR act confirm=-
CC(C)c1ccccc1NC(=O)C1CCCN(C(=O)c2ccc(Cl)cc2)C1 (stereo not given),-,
CCOC(=O)c1cn(Cc2ccccc2)nn1,-,
COc1cc(OC)c2ccc(=O)oc2c1C(CC(=O)N1CCOCC1)c1ccc2c(c1)OCO2 (stereo not given),14.4,HuH7 TTR inh=-;TTR act confirm=-
O=C(NC1CCCCC1)c1ccc([N+](=O)[O-])cc1,-,
COc1ccccc1C(=O)NC1CCCCN(Cc2ccccc2C)C1=O (stereo not given),-,
CO[C@H]([C@H](C)/C=C/N(C)C=O)[C@@H](C)C(O)CC[C@H](C)[C@H](O)[C@H](C)[C@H]1OC(=O)/C=C/C(C)=C/C[C@H](O)C[C@@H]2C=CC[C@@H](C[C@H](OC)[C@@]3(CO3)[C@@H](OC)C[C@@H](OC)[C@@H]1C)O2 (stereo not given in full),-,
CCOC(=O)[C@]12CCCC3=C1N(CCC3)C(=O)[C@@H](CC(=O)N1CCN(C(=O)c3ccco3)CC1)C2,-,
C#CCOCCOCCOCCNc1nc(N2CCN(C(=O)Cn3cc(CCCN=C(N)N)nn3)CC2)nc(N2CCN(C(=O)[C@H](Cc3ccc(O)cc3)n3cc(CCO)nn3)CC2)n1,-,
Cc1ccc(NC(=O)c2ncn(CCCNCCCN3CCCC3=O)n2)cc1C,-,
CCOC(=O)c1nn(-c2ccccc2)c(=O)cc1SC(C)C,-,
COC(=O)[C@]12C[C@H](CC(=O)NCc3ccc(C)o3)C(=O)N(Cc3cccc4ccccc34)C1=C[C@H](C1CCCC1)O[C@@H]2C,-,
CCN1CCN(Cc2ccc(NC(=O)c3ccc(C)c(NC(=O)c4nccn4C)c3)cc2C(F)(F)F)CC1,11,HuH7 TTR inh=-;TTR act confirm=-
CC(=O)c1cnc2nc(C)nn2c1C,-,
C=CCCC1CN(Cc2ccc(OC)cc2)S(=O)(=O)c2c(Oc3ccc(C(C)C)cc3)cccc2O1 (stereo not given),-,
CCOc1ccccc1NC(=O)Cn1cnc2c(cnn2-c2ccc(C)c(C)c2)c1=O,10.9,HuH7 TTR inh=-;TTR act confirm=-
Cc1nn(CC(=O)N(CC(C)C)C2CCS(=O)(=O)C2)c(C)c1[N+](=O)[O-] (stereo not given),13,HuH7 TTR inh=-;TTR act confirm=-
CCCCCCCCN1C(=O)[C@@H](CC(=O)N2CCOCC2)C[C@@]2(C(=O)OC)C1=C[C@H](C(C)C)O[C@@H]2C1CC1,-,
Cc1ccccc1CN1CCCCC(NC(=O)c2ccc(COc3ccccc3)cc2)C1=O (stereo not given),-,
Clc1ccc([C@H]2OC[C@@]3(CNCc4ccc5c(c4)OCO5)CS[C@H](c4ccc(Cl)cc4)N23)cc1,-,
COC(=O)[C@]12C[C@H](CC(=O)N3CCSCC3)C(=O)N(Cc3ccc(Cl)cc3Cl)C1=C[C@H](C(C)C)O[C@@H]2C1CC1,-,
COc1cccc(OC)c1C(=O)OCC(=O)Nc1cccnc1Cl,-,
CN1[C@H](Cc2ccccc2)COc2cccc(F)c2S1(=O)=O,-,
N#CC1CCN(c2ncccc2[N+](=O)[O-])CC1,-,
CC1=C(C(=O)Nc2cccc(C(=O)NC(C)c3ccccc3)c2)SCCO1 (stereo not given),11,HuH7 TTR inh=-;TTR act confirm=-
SMILES,TTR transcr act,others
CCOC(CCNC(=O)c1cn(-c2cccc(C)n2)cn1)OCC,-,
CCOc1ccc(NC(=O)C2CCCN(S(=O)(=O)c3ccc4c(c3)C(C)(C)C(=O)N4C)C2)cc1 (stereo not given),-,
C#CCNC(=O)C[C@H]1C[C@@]2(C(=O)OC)C(=C[C@H](C3CCCC3)O[C@@H]2C)N(Cc2ccc(Cl)cc2Cl)C1=O,-,
O=C(Nc1ccc(F)cc1)OCc1cn(Cc2ccc(F)c(F)c2)nn1,-,
c1nc(NC[C@@H]2CCCO2)c2cc(-c3ccc4c(c3)OCO4)ccc2n1,-,
COC[C@H]1CCCN1c1cccc2c1S(=O)(=O)N1CC[C@@H](C1)O2,-,
O=C(CN1C(=O)NC(CCc2ccccc2)C1=O)N1CCCCCC1 (stereo not given),-,
Cc1ccccc1C1CCC2(CCC(=O)N2CC[C@@H](O)c2ccccc2)CC1 (stereo not given in full),-,
COc1cccc(OC)c1NC(=O)NC(=O)c1c(OC)c(Br)cc([N+](=O)[O-])c1OC,-,
O=C(NNc1cc(N2CCOCC2)nc(N2CCOCC2)n1)c1ccc(Cl)c(Cl)c1,-,
COc1ccc(/C(C)=N/NC(=O)Cc2c(C)nc(C)[nH]c2=O)cc1,-,
CC(C)C[C@H]1CNC(=S)N1CC1CCCN1C[C@H](CC(C)C)N1C[C@H](Cc2ccc(O)cc2)N(CC2CCCCC2)C1=S (stereo not given in full),-,
CCOc1ccc(C(NC(C)=O)c2ccc(OC)c(OC)c2)cc1 (stereo not given),11.2,HuH7 TTR inh=-;TTR act confirm=-
O=C(c1ccc(F)cc1)C1CCN(c2ncnc3sccc23)CC1,-,
CCOC(=O)c1ccccc1NC(=O)C=C(C)C,-,
COc1cccc2cc(C(C)N(CCCN3CCOCC3)C(=S)Nc3cccc(C)c3)oc12 (stereo not given),-,
C/C(=N/NC(=O)Cc1c(C)[nH][nH]c1=O)c1ccc(O)cc1,-,
O=S1(=O)c2c(cccc2N2CCC[C@@H]2CO)O[C@@H]2CCN1C2,-,
Cc1cccc2cc(C(c3nnnn3C(C)(C)C)N(Cc3ccco3)CC3CCCO3)c(=O)[nH]c12 (stereo not given),-,
CCOC(=O)C1CCN(S(=O)(=O)c2ccc3c(c2)NC(=O)CS3)CC1,11.1,HuH7 TTR inh=-;TTR act confirm=-
C#CCNC(=O)C[C@H]1C[C@@]2(C(=O)OC)C(=C[C@H](COCc3ccccc3)O[C@@H]2C)N(Cc2ccccc2)C1=O,-,
COc1ccc(N(C(=O)CNC(=O)c2cccs2)C(C(=O)NC2CCCC2)c2ccncc2)cc1 (stereo not given),-,
Fc1cccc(F)c1-c1nc2c(s1)CCc1onc(-c3ccc(Br)cc3)c1-2,-,
O=C(c1ccc(Cl)c(S(=O)(=O)N2CCOCC2)c1)N1CCCC1,-,
NNC(=O)c1nn(-c2ccc(Cl)cc2)cc1O,-,
SMILES,TTR transcr act,others
O=C(N/N=C/C=C\c1ccco1)c1ccccn1,-,
Cc1ccc2nc(SCC(=O)Nc3nonc3C)[nH]c2c1,10.1,HuH7 TTR inh=-;TTR act confirm=-
COc1ccc(/C=N/n2c(-c3n[nH]c4c3CCC4)n[nH]c2=S)c(OC)c1OC,-,
COc1ccc(C(=O)OCCN(C)C2CN(Cc3cn(Cc4ccccc4Cl)nn3)S(=O)(=O)C2)cc1OC (stereo not given),-,
C[C@H](CO)N1C[C@H](C)[C@@H](CN(C)S(=O)(=O)c2ccccc2)OCc2cn(nn2)CCCC1=O,-,
Cc1ccccc1NC(=O)C1Cc2ccccc2CN1C(=O)OCc1ccccc1 (stereo not given),11,HuH7 TTR inh=-;TTR act confirm=-
Cc1ccc(OCCOc2ccc(Cl)cc2Cl)c(Br)n1,-,
CCCn1c(=O)c2c(nc3n2CC(C)CN3Cc2ccccc2)n(C)c1=O (stereo not given),-,
Cc1nn2cc(-c3cccc(Cl)c3)cnc2c1Cl,-,
CCN(CC)S(=O)(=O)c1cc(NS(=O)(=O)c2cccc(C(=O)O)c2)ccc1C,11,HuH7 TTR inh=-;TTR act confirm=-
CCC(c1nnnn1Cc1ccco1)N(Cc1cc2cc(C)cc(C)c2[nH]c1=O)CC1CCCO1 (stereo not given),18,HuH7 TTR inh=-;TTR act confirm=-
Cc1cc(C)cc(N2C(=O)C3CCCN3C2=S)c1 (stereo not given),-,
O=S(=O)(Nc1ccc(C(O)(C(F)(F)F)C(F)(F)F)cc1)c1cccs1,-,
O=C(OCc1ccc(CSc2nnc(-c3cccc4ccccc34)o2)cc1)c1ccc(F)cc1,-,
